The structures appear in SMILES notation. “And” between values parts separate entries of the source, which are not always exact repeats. Identical values can stand only once. The panel holds about 79,000 compounds, 15% with a hit somewhere; the sample as a whole holds those more often. Values without a mark were called inactive. The source made the active and inactive calls. No stated cut-off is given here; in the data, active means growth inhibition above about 70%; inactive means the rest.

Test [1] in a line: NCI Yeast Anticancer Drug Screen. Data for the rad50 strain (AID 155).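 Further: 0% = growth of vehicle-only cultures of the same strain.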 To be noted: S. cerevisiae rad50 strain growth inhibition, active compounds read high; at 50.0 µM unless noted. In a few lines:
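Yeast carrying a defined DNA repair defect were exposed to test compounds, and growth was compared with vehicle-treated controls to give percent inhibition.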

Test [2] is described as follows: NCI Yeast Anticancer Drug Screen. Data for the mec2-1 strain (AID 157). To be noted: S. cerevisiae mec2-1 strain, active compounds read high; at 50.0 µM unless noted. In short, it runs like this:
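Mutant yeast (mec2-1) grown with compound; growth inhibition relative to vehicle control reported.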

Test [3] in a line: NCI Yeast Anticancer Drug Screen. Data for the sgs1 mgt1 strain (AID 161).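 Further: 0% = growth of cultures given vehicle only.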 The following applies: S. cerevisiae sgs1 mgt1 strain, active compounds read high; at 50.0 µM unless noted. In short, it runs like this:
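Compounds are added to genetically altered yeast, and growth is compared with cultures given vehicle alone to give percent inhibition.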

Test [4] can be described thus: NCI Yeast Anticancer Drug Screen. Data for the cln2 rad14 strain (AID 165).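 Further: 0% = growth equal to vehicle treated cultures.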 To be noted: S. cerevisiae cln2 rad14 strain, active compounds read high; at 50.0 µM unless noted. In a few lines:
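Readout is yeast growth inhibition versus vehicle-treated controls, using a strain with cln2 and rad14 alterations exposed to compound.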

The nature of test [5]: NCI Yeast Anticancer Drug Screen. Data for the bub3 strain (AID 167). The following applies: S. cerevisiae bub3 mutant strain, active compounds read high; at 50.0 µM unless noted. In short, it runs like this: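 Compounds were applied to a genetically altered yeast strain carrying a cell-cycle control defect. Growth inhibition was scored against vehicle-treated controls.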
The nature of test [6]: NCI Yeast Anticancer Drug Screen. Data for the mlh1 rad18 strain (AID 175). To be noted: S. cerevisiae mlh1 rad18 strain growth inhibition, active compounds read high; at 50.0 µM unless noted. In short, it runs like this:
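Genetically defined yeast (DNA repair-deficient) exposed to compounds; growth inhibition determined relative to vehicle.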

With `O=[N+]([O-])c1ccccc1/C=C/c1ccccn1`, the growth inhibition was 2.4% in test [1]; 2.35% in test [2]; -3.55% in test [3]; 20% in test [4]; 41.3% in test [5]; 21.1% in test [6].

For the compound `CCC(=O)CC(=O)CCC(=O)Nc1ccc(Cl)cc1C`, the growth inhibition was -72.2% in test [1]; -15.4% in test [2]; -11.6% in test [3]; -55.2% in test [4]; -12.4% in test [5]; -9.55% in test [6].

`Cc1nc2c(=O)[nH]c(=O)[nH]c2s1`: the growth inhibition in test [1] was -12.6%; in test [2], 5.05%; in test [3], -4.2%; in test [4], -12%; in test [5], -7.5%; in test [6], -8.6%.

On to `CN(C)C(=O)Sc1ccc(C(C)(C)C)cc1`, for which the growth inhibition was 8.3% in test [1]; -8.1% in test [2]; -15.7% in test [3]; -41.5% in test [4]; -1.65% in test [5]; -28.2% in test [6].

With `CCc1ccc(-c2cc(-c3ccc(CC)cc3)cc(-c3ccc(CC)cc3)c2)cc1`, the growth inhibition in test [1] is 20.1%; in test [2], -10.1%; in test [3], -18.9%; in test [4], 0.3%; in test [5], -4.7%; in test [6] it was 7.95%.

For `Nc1cccc(S(=O)(=O)NNc2cc(Cl)ccc2Cl)c1`, the growth inhibition in test [1] was 98.7% (active); in test [2], 98.6% (active); in test [3], 98.8% (active); in test [4], 98.8% (active); in test [5] it was 98.3% (active); in test [6], 99% (active).

Regarding `Cc1cc(C)[nH]c(=O)c1`, the growth inhibition in test [1] was 9.2%; in test [2] it was 0.75%; in test [3], -2.75%; in test [4] it was 3.8%; in test [5], 20.1%; in test [6], 4.4%.

For `O=CC(CO)C(C=O)n1ncc2ccccc21` (stereo not given), the growth inhibition in test [1] is 30.2%; in test [2], 7.7%; in test [3], 28.3%; in test [4], 9.55%; in test [5], 13.3%; in test [6] it was 30.8%.

Turning to `COc1ccc(C(C)c2cc(N=NC(N)=O)c(OC)cc2O)cc1` (stereo not given), the growth inhibition was -2.7% in test [1]; -3.6% in test [2]; -4.1% in test [3]; -4.25% in test [4]; 16.9% in test [5]; 12.7% in test [6].

In the case of `Cc1ccccc1C(=O)C[n+]1ccccc1C`, the growth inhibition in test [1] is -11.8%; in test [2] it was 15.5%; in test [3], -5.7%; in test [4], -21.6%; in test [5], 4.1%; in test [6], 8.3%.

Take `O=C(N/N=C/c1ccc(Cl)cc1)c1cccc([N+](=O)[O-])c1`: the growth inhibition in test [1] is -1.5%; in test [2], 7.7%; in test [3] it was -3.6%; in test [4] it was 4.25%; in test [5], 8.35%; in test [6], -5.7%.

For `COc1cccc(/C=C/C(C)=N/NC(N)=O)c1`, the growth inhibition in test [1] was 6.5%; in test [2], 0.25%; in test [3], 5.5%; in test [4], -7.1%; in test [5], 6.35%; in test [6], 8.65%.

With `N#C/C(=C/n1c(=S)[nH]c2ccccc21)C(N)=O`, the growth inhibition was -30.3% in test [1]; -38.6% in test [2]; -19.2% in test [3]; -12.4% in test [4]; -7.25% in test [5]; -14.6% in test [6].

On to `Cc1ccc(S(=O)(=O)/N=S(/Cc2ccccc2)c2c(C)cccc2C)cc1` (stereo not given), for which the growth inhibition in test [1] was 20.9%; in test [2], 2.65%; in test [3], 20.6%; in test [4], 17.6%; in test [5], -0.75%; in test [6], 3.3%.

On to `COc1cccc2c1C(=O)c1c(O)c(CCl)cc(OC)c1C2=O`, for which the growth inhibition is 16.9% in test [1]; -4.6% in test [2]; 20.9% in test [3]; -33% in test [4]; 5.6% in test [5]; 14.9% in test [6].

Regarding `CC1=C(C(=O)CC(=O)C(=O)Nc2ccc(Cl)cc2C)Sc2ccccc2N1`, the growth inhibition is -4.7% in test [1]; 3.25% in test [2]; -26.6% in test [3]; 9.35% in test [4]; 6.7% in test [5]; -22.6% in test [6].

With `O=C(O)c1cccc(OCCO)c1`, the growth inhibition in test [1] was -10%; in test [2], -11.2%; in test [3] it was -35.8%; in test [4], -26.4%; in test [5] it was -17.9%; in test [6] it was -29.9%.

Regarding `CCOC(=O)C(NC(=O)CC)(Nc1ccc(S(=O)(=O)Nc2nc(C)cc(C)n2)cc1)C(F)(F)F` (stereo not given), the growth inhibition in test [1] is -5.6%; in test [2], -3.4%; in test [3], 8.55%; in test [4], 21.6%; in test [5], 2.5%; in test [6], 7.65%.

For the compound `CC(=O)CC(C[N+](=O)[O-])c1ccccc1` (stereo not given), the growth inhibition in test [1] is -4.7%; in test [2], -0.8%; in test [3] it was -4.65%; in test [4] it was -28.5%; in test [5], -21.6%; in test [6], -6.9%.

With `CC1CCC2(C(=O)O)CCC3(C)C(=CCC4C5(C)CCC(O)C(C)(C)C5CCC43C)C2C1C` (stereo not given), the growth inhibition was 12.8% and 11.4% in test [1]; 11.3% and 0.15% in test [2]; 12.3% and -9.2% in test [3]; 0.45% and 16.4% in test [4]; 5.8% and -7.4% in test [5]; 14.4% and 0.85% in test [6].

For the origin of these results see PubChem BioAssay (NCI).
